Laboratory results: PubChem BioAssay AID588342 (National Center for Advancing Translational Sciences (NCATS), 2011)
About 25,000 (6.9%) of roughly 360,000 compounds were called active. About 9% were inconclusive and are not listed. The full list was thinned out, with actives kept by preference. Unmarked numbers belong to inactive results. The call rests on the fitted dose curve; in most records, active means well fitted inhibition curve with a large enough effect; inconclusive means small, poorly fitted or top-dose-only effect; inactive means flat fitted curve, though single readings scatter.

target: Luciferin 4-monooxygenase (Photinus pyralis) (UniProt P08659); experiment: qHTS profiling assay for firefly luciferase inhibitor/activator using purifed enzyme and Km concentrations of substrates (counterscreen for miR-21 project); settings: purified FLuc, luminescence inhibition; series mostly up to 57.5 µM; activity change, negative = inhibition: at the top concentration; further: nearly all actives have a fitted effect of over 55% in size;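 on activity change, negative = inhibition: plate controls were vehicle for no effect and reference inhibitor for full effect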
Outline: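 Biochemical qHTS of compounds, final roughly 60 µM downward over six points, against 10 nM purified firefly luciferase using Km concentrations of substrates (10 uM D-luciferin, 10 uM ATP) in Tris acetate pH 7.5 buffer; luminescence output.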
Potency means the concentration at half of the fitted maximal effect.

Luciferin 4-monooxygenase (Photinus pyralis), sequence (P08659 whole entry, looked up): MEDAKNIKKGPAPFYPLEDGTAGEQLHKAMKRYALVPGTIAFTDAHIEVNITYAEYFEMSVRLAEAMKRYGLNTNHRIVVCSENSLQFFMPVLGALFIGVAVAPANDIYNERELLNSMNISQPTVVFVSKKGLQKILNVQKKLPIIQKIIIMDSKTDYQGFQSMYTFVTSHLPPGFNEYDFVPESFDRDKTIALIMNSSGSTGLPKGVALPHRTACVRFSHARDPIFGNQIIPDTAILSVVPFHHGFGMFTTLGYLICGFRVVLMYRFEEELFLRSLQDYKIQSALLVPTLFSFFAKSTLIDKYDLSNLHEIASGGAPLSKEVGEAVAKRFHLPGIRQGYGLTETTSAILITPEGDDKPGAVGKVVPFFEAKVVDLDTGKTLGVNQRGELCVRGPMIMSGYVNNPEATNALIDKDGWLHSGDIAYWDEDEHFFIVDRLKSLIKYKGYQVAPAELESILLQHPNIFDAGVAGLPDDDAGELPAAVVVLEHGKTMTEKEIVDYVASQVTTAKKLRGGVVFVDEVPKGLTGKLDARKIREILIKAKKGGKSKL

Structure (SMILES)	activity change, negative = inhibition	Potency
CCCNC(=O)c1ccccc1NC(=O)CSCc1ccc(OC)cc1	0.71%	
COc1ccccc1NC(=O)CSc1oc(-c2ccco2)nc1S(=O)(=O)c1ccc(Br)cc1	-4.64%	
COCCNC(=O)c1ccccc1-c1nc(-c2ccccc2Cl)no1		12 µM (active)
O=C(Cn1c(-c2cccs2)cc2ccccc21)NCCc1ccc(Cl)cc1	-2.8%	
CCOc1ccc(NC(=O)CN(C)C(=O)Cn2c(=O)cnc3ccccc32)cc1OCC	3.02%	
O=C(NCCSc1ccccc1)c1ccco1		23.9 µM (active)
COc1ccc(CC(=O)Nc2ccc(-c3nc4ccccc4s3)c(C)c2)cc1	-10.8%	
NS(=O)(=O)c1ccccc1NC(=O)c1c(O)c2ccccc2[nH]c1=O		9.53 µM (active)
O=C(CN1CCSc2ccccc21)N1CCN(c2ccccc2)CC1	-5.65%	
O=C(CCc1nc(CN2CCN(S(=O)(=O)c3ccc(Br)cc3)CC2)no1)N1CCCCC1	-2.89%	
COc1c(C=O)c(CCN(C)C(=O)c2ccc(F)cc2)cc2c1OCO2	1.83%	
CCOc1ccccc1C(=O)NCC(c1ccc(N(C)C)cc1)N1CCCC1 (stereo unspecified)	5.38%	
CN(Cc1ccccc1)C(=O)c1ccc(COc2ccccc2)cc1	-11.3%	
CC(=O)c1nn(-c2ccc(OC(F)(F)F)cc2)nc1Nc1ccccc1		0.379 µM (active)
O=C(Nc1ccc2c(c1)OCCO2)C1CCCN(c2ncccn2)C1 (stereo unspecified)		0.953 µM (active)
CCC(=O)N1c2ccccc2CC1C(=O)N1CCN(c2ccccc2F)CC1 (stereo unspecified)	-2.51%	
CC(=O)c1ccc(S(=O)(=O)N2CCN(C(=O)/C=C/c3ccc4ccccc4n3)CC2)cc1	4.51%	
Cc1oc(C)c(C(=O)NCCCC(=O)O)c1C(=O)NCCCC(=O)O	-0.349%	
O=C(CCNC(=O)c1ccc(Br)cc1)NCC(c1ccco1)N1CCCCC1 (stereo unspecified)	1.69%	
COc1ccc(CC2c3cc(OC)c(OC)cc3CC[N+]2(C)CCC(=O)OCCCCCOC(=O)CC[N+]2(C)CCc3cc(OC)c(OC)cc3C2Cc2ccc(OC)c(OC)c2)cc1OC (stereo unspecified)	1.46%	
CCCOc1ccc(NC(=O)C2CCCNC2=O)cc1 (stereo unspecified)	3.63% [at 2.3 µM]	
O=C(Nn1cnc2ccccc2c1=O)c1ccc([N+](=O)[O-])cc1Cl	-16.3%	
O=C(CN1CCCCC1)Nc1ccccc1C(=O)NC1CC1	-9.75%	
Cc1ccc(Oc2c(C(F)(F)F)oc3c(CN4CCCCC4)c(O)ccc3c2=O)cc1	-0.577%	
O=C1c2ccccc2C(=O)N1CCCc1nc(-c2ccccc2)no1	-2.23%	
COC(=O)CC1Oc2ccccc2-n2cc(-c3ccccc3)nc21 (stereo unspecified)	-15.8%	

Structure (SMILES)	activity change, negative = inhibition	Potency
CCN(CC(=O)NCCc1ccccc1)S(=O)(=O)c1ccc(C)cc1	0.229%	
Cc1nnsc1C(=O)NCc1c(F)cccc1Cl	-1.24%	
CCOc1ccc(Nc2c(S(=O)(=O)c3ccccc3)cnc3ccccc23)cc1	-10.5%	
COc1ccc(C)cc1NC(=O)c1cc(-c2ccccc2)nc2c1cnn2C(C)C	1.45%	
COc1cccc(CNCc2c(C(=O)O)n(Cc3ccc(C)cc3)c3cc(C)ccc23)c1OC	-2.43%	
COC(=O)C1(C)NC(c2ccc(C)cc2)C2C(=O)N(c3ccc(F)cc3)C(=O)C21 (stereo unspecified)	0.287%	
CCOc1cc(-c2nnc(SCC(=O)NC3CCCCC3)nc2-c2ccc(OC)c(OCC)c2)ccc1OC	2.92%	
O=C(Nc1ccncc1)c1ccc(Cl)c([N+](=O)[O-])c1	-2.44%	
CCC(=O)c1ccc(OCC(=O)Nc2ccc(N3CCCCC3)cc2)cc1	0.479%	
O=S(=O)(Nc1ccc(-n2cnnn2)cc1)c1ccc(Cl)cc1	6.33%	
CCOC(=O)C1CCCN(C(=O)c2ccc(C)c(S(=O)(=O)N3CCCCC3)c2)C1 (stereo unspecified)	-3.18%	
O=C(Nc1ccccc1)/C(=C\c1ccco1)NC(=O)c1ccco1	0.703%	
CCOc1ccc(N2C(=O)CC(N(CCc3ccc(OC)c(OC)c3)C(=S)Nc3ccccc3)C2=O)cc1 (stereo unspecified)	0.272%	
Cc1cccc(N=Nc2c(C)[nH]n(-c3ccccc3)c2=O)c1		19 µM (active)
COc1cc(/C=N\Nc2nc(-c3cccs3)c(NC(C)=O)s2)ccc1O		7.57 µM (active)
N#Cc1nc(Cc2cccc3ccccc23)oc1NCc1ccc2c(c1)OCO2	5.05%	
COc1cc(OC)cc(C(=O)NCCc2csc3nc(-c4ccccc4F)nn23)c1	-7.94%	
CC(=O)N1CCN(c2ccccc2NC(=S)NC(=O)c2cc3ccccc3o2)CC1	2.35%	
C(=N\n1cnnc1)/c1cccnc1	0.209%	
CCSc1nnc(NC(=O)c2ccc(C)cc2)s1		2.69 µM (active)
Cc1ccc(NC(=O)CSc2nc3c([nH]c4ccccc43)c(=O)n2-c2ccccc2)c(C)c1	-2.12%	
COc1ccc(S(=O)(=O)N2CCOCC2)cc1NC(=O)Cc1c(F)cccc1Cl	4.57%	
O=C1CCCc2cc(S(=O)(=O)N3CCCC(C(=O)NCc4ccccc4)C3)ccc2N1 (stereo unspecified)	5.19%	
COc1ccccc1OCCNc1cc(N2CCOCC2)ccc1[N+](=O)[O-]		15.1 µM (active)
Clc1ccc(Nc2nc(-c3cccs3)cs2)nc1		1.51 µM (active)
